Results taken from PubChem BioAssay (NCATS).
Records with an inconclusive call do not appear. Active and inactive are the calls of the source. Calls follow the shape of the dose curve; as a rule, active = well fitted inhibition curve with a large enough effect; inconclusive = small, poorly fitted or top-dose-only effect; inactive = flat fitted curve, though single readings scatter.

Each molecule was assayed on Zika virus NS2B-NS3 protease (assay: Primary screen GU AMC qHTS for Zika virus inhibitors (AID 1347154;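 also: 0% = no-inhibitor control and -100% = no-enzyme control; nearly all actives have a fitted effect of over 70% in size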)). Conditions: Zika NS2B-NS3 unlinked protease, AMC fluorogenic substrate; series mostly up to 54.1 µM; activity change, negative = inhibition: at the top concentration.
In short: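 Fluorogenic AMC-substrate cleavage by noncovalent NS2B-NS3 protease complex (25 nM, pH 8.0 Tris buffer with Tween 20) followed for 15 minutes at room temperature (~20% conversion). Percent inhibition from ex340/em450 signal change, fitted by 4-parameter Hill equation.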

Row | Structure (SMILES) | activity change, negative = inhibition | Potency
1 | O=S(=O)(NCCNCC=Cc1ccc(Br)cc1)c1cccc2cnccc12 | 6.5% (inactive) | –
2 | COc1ccc2ccc(=O)oc2c1CC=C(C)C | -6.72% (inactive) | –
3 | CN(C)c1ccccc1CN1CCCN(Cc2ccccc2N(C)C)C1c1ccncc1 | 4.76% (inactive) | –
4 | C[C@H](CCC(=O)O)[C@H]1CC[C@H]2[C@H]3[C@@H](CC[C@]12C)[C@@]1(C)CC[C@@H](O)C[C@H]1C[C@@H]3O | -9.77% (inactive) | –
5 | CCOc1ccccc1N=Nc1c(C)[nH]n(-c2nc(-c3ccccc3)cs2)c1=O | -0.557% (inactive) | –
6 | O=C(O)CCC=CCC[C@@H]1[C@H](N2CCCCC2)[C@@H](O)C[C@@H]1OCc1ccc(-c2ccccc2)cc1 | 1.91% (inactive) | –
7 | CC(C)=CCCC(C)=CCCC(C)=CCCC(C)=CCCC(C)=CCCC(C)=CCCC(C)=CCCC(C)=CCCC(C)=CCO | 0.225% (inactive) | –
8 | CC(C)(F)C[C@H](N[C@@H](c1ccc(-c2ccc(S(C)(=O)=O)cc2)cc1)C(F)(F)F)C(=O)NC1(C#N)CC1 | -0.85% (inactive) | –
9 | CCCC1OC2C[C@@H]3[C@H]4CCC5=CC(=O)C=C[C@]5(C)[C@H]4C(O)C[C@]3(C)[C@]2(C(=O)CO)O1 (some centres not stated) | -3.79% (inactive) | –
10 | NCC1CCC(C(=O)O)CC1 (configuration not stated) | 12% (inactive) | –
11 | CN(CC=CC#CC(C)(C)C)Cc1cccc2ccccc12 | -5.31% (inactive) | –
12 | NCc1c[nH]c(=S)n1[C@H]1CCc2c(F)cc(F)cc2C1 | 13.5% (inactive) | –
13 | Nc1ccn([C@@H]2O[C@H](CO)[C@@H](O)[C@H]2O)c(=O)n1 | 18% (inactive) | –
14 | CCCCC(C)(C)[C@H](O)C=C[C@H]1[C@H](O)CC(=O)[C@H]1CC=CCCCC(=O)O | -3.53% (inactive) | –
15 | C[C@@H]1[C@H](C)CC[C@]2(C(=O)O)CC[C@]3(C)C(=CC[C@@H]4[C@@]5(C)CC[C@H](O)C(C)(C)[C@H]5CC[C@]43C)[C@@H]12 | -0.379% [at 104 µM] (inactive) | –
16 | C[C@@H]1O[C@@H](O[C@H]2CC[C@@]3(C)[C@H](CC[C@@H]4[C@H]3C[C@@H](O)[C@]3(C)[C@@H](C5=CC(=O)OC5)CC[C@]43O)C2)C[C@H](O)[C@@H]1O[C@H]1C[C@H](O)[C@H](O[C@H]2C[C@H](O)[C@@H](O)[C@@H](C)O2)[C@H](C)O1 (stereo in doubt) | -4.09% [at 104 µM] (inactive) | –
17 | CC[C@H](C)C(=O)O[C@H]1C[C@H](O)C=C2C=C[C@H](C)[C@H](CC[C@@H](O)C[C@@H](O)CC(=O)O)[C@H]21 | – | inactive
18 | CO[C@H]1O[C@@H]2O[C@@]3(C)CC[C@@H]4[C@@H](C)CC[C@@H]([C@H]1C)[C@@]24OO3 | 6.37% (inactive) | –
19 | COc1ccc(C=CC(=O)Nc2ccccc2C(=O)O)cc1OC | -16.6% (inactive) | –
20 | O=c1[nH]c(=O)n([C@H]2C[C@@H](O)[C@@H](CO)O2)cc1I | 0.0631% (inactive) | –
21 | Cc1cc(NC(=O)Nc2ccc(N(C)C)cc2)c2cc(F)cc(F)c2n1 | -1.41% (inactive) | –
22 | CCNC(=O)CCCC=CC[C@@H]1[C@H](C=CC(O)CCc2ccccc2)[C@@H](O)C[C@@H]1O (some centres not stated) | 5.67% (inactive) | –
